TcdB inh: blocks C. difficile toxin B glycohydrolase activity; TcdB glycohydrolase enzymatic assay, plate reader; inhibition, % at 9.99 µM; 350,000 compounds, 0.24% hits; AID 652162; in the data active means inhibition above about 10%
Bead autofluor: compound fluorescence in toxin protease inhibitor counterscreen; compound autofluorescence counterscreen, microsphere flow cytometry; stronger effect = higher value; fluorescence intensity (concentration not given with the values); 360,000 compounds, 3.1% hits; AID 624483; in the data active means fluorescence intensity above about 16000; inconclusive means no clear call, values can overlap the other calls
Anthrax LF prot: inhibitors of Bacillus anthracis lethal factor protease; inhibition, % at 10 µM; 360,000 compounds, 0.12% hits; multiplex microsphere protease cleavage assay, LF; P15917; further: plate controls were buffer without enzyme for full effect and enzyme alone for no effect
Target sequence (P15917 whole entry, looked up): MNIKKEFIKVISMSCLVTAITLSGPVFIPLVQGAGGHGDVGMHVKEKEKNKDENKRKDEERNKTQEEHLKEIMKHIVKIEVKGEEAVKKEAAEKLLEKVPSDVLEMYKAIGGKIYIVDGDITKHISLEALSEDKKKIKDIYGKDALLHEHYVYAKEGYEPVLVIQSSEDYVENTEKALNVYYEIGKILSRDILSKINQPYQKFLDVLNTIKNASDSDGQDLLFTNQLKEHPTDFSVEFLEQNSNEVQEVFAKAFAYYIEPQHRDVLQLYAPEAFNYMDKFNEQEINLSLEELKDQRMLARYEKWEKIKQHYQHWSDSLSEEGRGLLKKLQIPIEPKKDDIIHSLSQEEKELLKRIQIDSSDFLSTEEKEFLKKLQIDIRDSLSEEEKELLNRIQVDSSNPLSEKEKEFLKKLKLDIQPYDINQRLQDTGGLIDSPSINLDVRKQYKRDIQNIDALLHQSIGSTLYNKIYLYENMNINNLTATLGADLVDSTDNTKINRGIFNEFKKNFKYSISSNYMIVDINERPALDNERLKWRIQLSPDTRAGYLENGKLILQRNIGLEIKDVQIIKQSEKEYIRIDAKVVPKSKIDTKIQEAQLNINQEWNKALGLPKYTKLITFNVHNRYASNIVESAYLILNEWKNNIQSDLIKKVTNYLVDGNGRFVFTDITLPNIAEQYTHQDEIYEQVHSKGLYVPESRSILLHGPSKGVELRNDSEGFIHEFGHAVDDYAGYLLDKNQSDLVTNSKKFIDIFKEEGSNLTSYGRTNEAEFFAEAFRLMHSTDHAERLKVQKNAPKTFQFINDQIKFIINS
BoNT-A LC inh2: blocks Botulinum neurotoxin A light chain protease; multiplex microsphere protease substrate cleavage, flow cytometry; inhibition, % at 10 µM; 360,000 compounds, 0.17% hits; AID 588499; further: plate controls were buffer without enzyme for full effect and enzyme alone for no effect
BoNT-F LC inh: inhibitors of Botulinum neurotoxin F light chain protease; Multiplex microsphere protease cleavage assay, flow cytometry; 360,000 compounds, 0.22% hits; inhibition, % at 10 µM; in the data active means inhibition above about 35%, passing the limit was not always enough; inconclusive means no clear call, values can overlap the other calls; further: plate controls were buffer without enzyme for full effect and enzyme alone for no effect
* marks the source's active call; other numbers are inactive results; ? = inconclusive; / = not tested or not shown. Shown is part of a subset that was picked to be rich in hits. Unless noted, no stated cut-off is given here; in the data, active means inhibition above about 30%; inconclusive means no clear call, values can overlap the other calls; inactive means below that.

SMILES	TcdB inh	Bead autofluor	Anthrax LF prot	BoNT-A LC inh2	BoNT-F LC inh
N#CC1=C(N)Oc2cc(O)ccc2C1c1ccccc1 (stereo unspecified)	/	21140*	0	1	0
Cc1cnc(C)c(N2CCC(C(=O)NCc3cccs3)CC2)n1	/	3253	-1	0	-4
CN(C)CC(=O)N1[C@@H](C#N)[C@@H](c2ccc(-c3cccc(C(=O)N(C)C)c3)cc2)[C@@H]1CO	0	/	/	/	/
COC(=O)C1=C(C)NC(C)=C(C(=O)OC)C1/C=C/c1ccccc1	3	20052*	-2	-2	-4
O=C(NCC[C@@H]1CC[C@@H](NC(=O)c2cccnc2)[C@@H](CO)O1)Nc1ccc(Cl)cc1	1	/	/	/	/
CC(=O)N1CCc2[nH]c3ccccc3c2C1	/	17082*	-3	-2	-5
O=C1C=C(NCC2CCCO2)C2(CCCCC2)O1 (stereo unspecified)	/	19832*	-3	2	2
COc1ccccc1NC(=O)CN1C(=O)C2(OCCCO2)c2ccccc21	-2	20250*	0	2	1
CC1=C(C#N)C(NC(=O)C(C)(C)C)(C(F)(F)F)C(=O)N1 (stereo unspecified)	/	21687*	-1	-2	-4
COc1cccc(C#Cc2cnc3c(c2)C(=O)N([C@@H](C)CO)C[C@H](C)[C@H](CN(C)C(=O)C2CCOCC2)O3)c1	0	/	/	/	/
COc1ccc2c(c1)c(=O)oc1cc(OCC(=O)N3CCC(C)CC3)ccc12	/	20779*	2	5	11
Cc1cc(Br)ccc1N=C1C(=O)Nc2ccccc21	0	3907	9	-4	0
Cn1nnc(NC(=O)CSc2ccc(Cl)cc2)n1	/	4755	-1	1	-18
COCC(=O)Nc1ccc2c(c1)C(=O)N(C)C[C@H](OC)[C@H](C)CN(CC1CC1)[C@@H](C)CO2	0	/	/	/	/
CCN(CC)CCN1C(=O)c2oc3ccc(F)cc3c(=O)c2C1c1ccncc1 (stereo unspecified)	-1	5086	-13	-1	-10
COc1ccc(Nc2nc(N)nc(CSc3nncn3C)n2)cc1	/	16635*	-4	-1	2
CN(Cc1ccccc1)Cc1c(F)cccc1F	/	22850*	-6	-2	3
Cc1noc(C)c1NC(=O)Nc1ccc2c(c1)C(=O)N([C@@H](C)CO)C[C@@H](C)[C@@H](CN(C)C(=O)Nc1ccc(C(F)(F)F)cc1)O2	0	/	/	/	/
CCn1c(CCNC(=O)c2cccs2)nnc1SCC(=O)Nc1ccc(Cl)cc1	/	22204*	-4	?	4
CN(C)CC(=O)N1CC[C@@H]2[C@H]1c1cc(-c3ccccc3)ccc1N(C)[C@H]2CO	12*	/	/	/	/
COc1ccc2nc(NC(=O)c3cc(C)oc3C)sc2c1	/	?	-9	-1	-7
COc1ccc(S(=O)(=O)N[C@@H]2CC[C@H](CCn3cc(-c4cccc(F)c4)nn3)O[C@@H]2CO)cc1	1	/	/	/	/
CCCn1c(=S)[nH]c2cc(C(=O)N3CCN(C(=O)OCC)CC3)ccc2c1=O	0	5189	0	1	0
CC(=O)Oc1ccccc1C(=O)OCO/N=[N+](\[O-])N1CCCC1	0	/	/	/	/
O=C(N[C@H]1CC[C@@H](CC(=O)N2CCN(c3ccccc3)CC2)O[C@@H]1CO)c1ccccc1	1	/	/	/	/
SMILES	TcdB inh	Bead autofluor	Anthrax LF prot	BoNT-A LC inh2	BoNT-F LC inh
NNC(=O)c1cc2c(ccc3ccccc32)o1	-72	3213	-8	0	-1
Oc1ccc(-c2cn3ccccc3n2)cc1	41*	6173	-1	0	-9
COc1ccc(NC(=O)c2cc(S(=O)(=O)N3CCCCC3)ccc2N2CCCCC2)cn1	/	23676*	1	-1	-2
Cc1ccccc1-c1noc(-c2ccc(O)cc2)n1	2	6563	-1	-2	-3
C=CCN1C(=O)/C(=C/c2ccsc2)SC1=S	5	4206	-4	-2	-6
CCOc1cc(NC(=S)Nc2cccc(OC)c2)c(OCC)cc1NC(=O)C(C)C	/	23255*	-6	?	-3
